Shown are actives, neighbours in structure and some others; about 5.3% of the full set was active somewhere.
Measles CPE: protection of cells from measles virus | Measles virus-infected cells, CPE protection, absorbance | protection (pct of control), % at 4 µM | actives 1.5% (n = 140,000) | AID 841; in the data active = protection mostly above about 24%, no sharp cut-off; inactive = mostly below about 26%
PostGolgi yeast: growth inhibition of a yeast mutant, post-Golgi transport screen; inhibition, % at 10 µM; post-Golgi transport phenotypic cell assay; actives 0.9% (n = 98,000);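 note: yeast cells grown in 1536-well plates; yeast grown about 18 h at 30C before absorbance read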
MT1-MMP txn act: activates MT1-MMP transcription. HT1080 MT1-MMP promoter luciferase reporter, luminescence, overnight; active compounds read high. activation factor at 10 µM. actives 0.16% (n = 86,000);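 active = activation factor of at least 2 for MT1-MMP transcription at 10 µM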
PostGolgi ctrl: inhibits growth of the yeast control strain; efflux-deficient yeast background strain, growth absorbance A615, 16 h; actives 5% (n = 98,000); inhibition, % at 10 µM
Active calls of the source: *; nt = no result given. Cut-off read from the data, not from the text of the source, unless noted: active = inhibition above about 30%; inactive = the rest.

SMILES	Measles CPE	PostGolgi yeast	MT1-MMP txn act	PostGolgi ctrl
O=C(N/N=C\C=C\c1ccc2c(c1)OCO2)C1COc2cc3ccccc3cc2O1 (centres undefined)	37*	-3	nt	20
Cc1ccc(C(=O)C(c2ccccc2)N2Cc3ccccc3C2=N)cc1 (centres undefined)	4	nt	nt	nt
COCC(=O)n1nc(NCc2ccc(OC)cc2)nc1NCc1ccc(OC)cc1	5	49*	1.2	87*
O=C(N/N=C/c1cn(Cc2ccccc2)c2ccccc12)c1cccnc1	22	nt	nt	nt
CCCNC(=O)Cn1cnc2sc(C(=O)Nc3cc(OC)c(OC)c(OC)c3)c(C)c2c1=O	6	4	1.3	3
O=C(Nc1ccc(N2CCN(C(=O)c3ccccc3)CC2)cc1)c1cc2ccccc2o1	5	-5	0.9	-2
CCOc1ccc(C2C(C(=O)c3ccco3)=C(O)C(=O)N2Cc2cccnc2)cc1 (centres undefined)	4	-1	1.2	1
C=CCn1c(N)c(C(=O)Nc2ccccc2)c2nc3ccccc3nc21	2	10	1	37*
COc1ccc(O)c(C(=O)CC(=O)c2ccc(F)cc2)c1	8	33*	nt	35*
CSc1ccc(CNc2ccc(C)c(C)c2)cc1	10	-2	nt	38*
O=c1c2c3c(sc2nc2sc(C4CC4)nn12)CCCC3	4	7	2*	15
Cc1ccc(C)c(OCC(O)CN2CCN(CCN3C(=O)c4cccc5cccc(c45)C3=O)CC2)c1 (centres undefined)	4	nt	nt	nt
Cc1cc(C)nc(N2CCC(C(=O)NCC3CCCCC3)CC2)n1	33*	-8	0.8	-1
Fc1ccccc1Nc1nc2ccccc2n2nnnc12	6	3	nt	51*
CCOC(=O)c1ccc(NC(=O)CC2COc3ccccc3O2)cc1 (centres undefined)	1	4	0.9	32*
Cc1ccc(OCC(=O)N2CCN(C(=O)Cc3ccccc3)CC2)cc1	1	3	1.1	31*
Cc1ccc(CNC(=O)N[C@@H](Cc2ccccc2)C(=O)O)cc1	9	nt	nt	nt
Cc1cccc(N2CCN(C(=O)C34CC5CC(CC(C5)C3)C4)CC2)c1C	4	-4	1.5	51*
Cc1cc(Br)ccc1NC(=O)CCN1C(=O)c2ccncc2C1=O	11	9	1.1	33*
CCNc1nc(N)c(C(=C(C#N)C#N)c2ccccc2)s1	8	0	nt	4
CSc1nc2ccccc2n1Cc1c(Cl)cccc1Cl	3	5	nt	34*
CCOc1ccc(-c2nnc(NC(=O)c3ccc(OCC(C)C)c(OC)c3)o2)cc1	41*	18	1.3	4
CCC(=O)N(CCC(c1ccccc1)c1ccco1)Cc1cccs1 (centres undefined)	35	-16	1.1	48*
Cc1ccccc1OCC(=O)Nc1ccccc1N1CCCCC1	3	-4	1.1	0
O=C(CCn1cnc(-c2ccccc2)c1-c1ccccc1)N/N=C/c1ccccc1O	5	nt	nt	nt
SMILES	Measles CPE	PostGolgi yeast	MT1-MMP txn act	PostGolgi ctrl
CCc1sc(C(=O)Nc2cc(Cl)ccc2N2CCCCC2)cc1C	29	64*	nt	41*
O=C(C(=O)N1CCCc2ccccc21)N1CCCc2ccccc21	10	nt	nt	nt
CCN(CC)c1nc(-c2cccc(OC)c2O)nc2ccccc12	18	-3	1.2	32*
CCCC(=O)Nc1cc(-c2nnc(OC)c3ccccc23)ccc1N1CCCCC1	11	17	nt	43*
COc1ccc(-n2nnnc2/C=C\Nc2ccccc2C(=O)c2ccccc2)cc1	31*	5	nt	14
CC(Oc1ccc(Cl)cc1Cl)C(=O)Nc1cccnc1 (centres undefined)	22	nt	1	nt
O=C(CN1CCOCCOCCN(CC(=O)Nc2ccccc2)CCOCC1)Nc1ccccc1	17	30*	1.1	2
CCN1C(=O)/C(=C/c2ccc(OC)c(OC)c2)N=C1SCC(=O)NCc1ccco1	2	nt	nt	nt
Cc1c(C(=O)NCc2cccnc2)oc2ccc(S(=O)(=O)N3CCCCCC3)cc12	4	-1	1.1	42*
CCN(CC)CCNC(=O)c1ccccn1	4	4	1.1	9
O=C(NC1CCCCCC1)c1cccc(COCC(F)(F)F)c1	36*	nt	1.6	nt
COc1ccc(NC(=O)N(C2CCCCC2)C(C)c2cccnc2)c(OC)c1 (centres undefined)	9	80*	1.1	28
Cc1cc(Nc2ccc(F)cc2)n2nc(C)nc2n1	6	1	1.1	9
C=CCNS(=O)(=O)c1ccc(OCC(=O)OC)cc1	2	1	1	25
